Source: PubChem (National Center for Advancing Translational Sciences (NCATS))
KB-3-1 cytotox: KB-3-1 parental cell cytotoxicity; 400,000 compounds, 1.4% hits; Potency, µM (titrated, usually from 46.1 µM), usual class: cytotoxic; AID 1347075; KB-3-1 viability, CellTiter-Glo ATP luminescence, 72 h; also: nearly all actives have a fitted effect of over 60% in size
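Cytotoxicity in the drug-sensitive parental line KB-3-1 was scored as loss of CellTiter-Glo luminescence following 72 h incubation with compound. Values come from curve fitting of normalized concentration-response data.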
ELG1 DNA repair: ELG1-dependent DNA repair inhibition | HEK293T ELG1-luciferase reporter, luminescence, 16 h; DNA damage induced by 5-fluorouridine | Potency, µM (series often up to 46.1 µM), hits mostly inhibitors | 330,000 compounds, 2.3% hits | AID 504467; also: nearly all actives have a fitted effect of over 55% in size
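Reporter activity after DNA damage by 5-fluorouridine is monitored. Compound-treated cells incubate 16 hr at 37 °C, then ONE-Glo is added for 30 min before luminescence reading.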
KB-V1 MDR tox: KB-V1 MDR subline cytotoxicity; 400,000 compounds, 3.4% hits; AID 1347076; KB-V1 MDR cells viability, CellTiter-Glo, 72 h; Potency, µM (highest dose often 46.1 µM), actives largely listed as cytotoxic; also: nearly all actives have a fitted effect of over 60% in size
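KB-V1 MDR subline cells in DMEM (phenol-red free, 10% FBS) exposed to compounds in qHTS concentration series for 72 h at 37 degrees C. Viability read by CellTiter-Glo luminescence; concentration-effect curves fitted after normalization and correction.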
MCF10A rereplic: inducers of DNA re-replication in MCF 10A breast cells; MCF 10A DNA re-replication, Hoechst nuclear intensity, 48 h; Potency, µM (series often up to 46.1 µM), hits mostly activators; 350,000 compounds, 2.9% hits; AID 624296; also: nearly all actives have a fitted effect of over 50% in size
SW480 rerep: inducers of DNA re-replication in SW480 colon cancer cells; Potency, µM (highest dose often 46.1 µM), most hits filed as activators; SW480 DNA re-replication, Hoechst DNA content imaging, 48 h; 340,000 compounds, 1.8% hits; also: nearly all actives have a fitted effect of over 55% in size
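Cells (250 per well) received 23 nL compound or DMSO by pin tool and were kept 48 hr at 37 C, 5% CO2. Nuclei were then stained with Hoechst for 40 min and scanned for DNA content.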
Hits are given with their value; 0 = inactive; ? = inconclusive; - = no result given; ! = repeats disagree; [ ] = remark or other dose. Only some compounds are listed: those with a hit (about 8.2% of all), similar ones and a draw of the others. Calls follow the shape of the dose curve; as a rule, active = well fitted curve in the direction sought with a large enough effect; inconclusive = small, poorly fitted or top-dose-only effect, or another doubt; inactive = no such curve, though single readings can be large; an effect the other way counts as inactive or inconclusive.

SMILES	KB-3-1 cytotox	ELG1 DNA repair	KB-V1 MDR tox	MCF10A rereplic	SW480 rerep
COc1ccc(Br)cc1/C=C/C(=O)Nc1ccc(C)cc1	0	20.6µM	0	0	0
COCCn1c(N)c(C(=O)NCC2CCCO2)c2nc3ccccc3nc21 (centres undefined)	0	?	?	?	10µM
COc1cccc(CNc2nc(Cl)nc3nc[nH]c23)c1	0	-	0	-	-
COc1ccc(/C=C/C(=O)Nc2cccc(S(=O)(=O)N3CCOCC3)c2)cc1OC	0	21µM	0	0	?
COc1ccccc1N1CCN(C(=O)CSc2nc3ccccc3nc2N2CCC(C)CC2)CC1	0	26µM	0	0	?
COc1cccc(/C=N/n2c(N)c(S(=O)(=O)c3cccs3)c3nc4ccccc4nc32)c1	0	?	0	0	0
COc1ccc(N=C2SC(CC(=O)Nc3ccc(OC)cc3OC)C(=O)N2C)cc1 (centres undefined)	0	0	18.4µM	0	0
Cc1cccn2c(=O)c3cc(S(=O)(=O)c4ccccc4)c(=N)n(CC4CCCO4)c3nc12 (centres undefined)	0	?	0	?	?
C=CCc1c(C)nc2c(-c3ccccc3)cnn2c1N1CCOCC1	0	?	0	0	0
Cc1ccc(S(=O)(=O)Nc2c(C)cc([N+](=O)[O-])cc2C)cc1	0	-	0	0	0
CCN(CC)c1ccc2c(O)cc(=O)oc2c1	0	0	0	0	0
COc1cc(C(=O)Nc2ccc(NC(=O)c3cccc(Cl)c3)nc2)cc(OC)c1OC	0	?	?	0	0
O=C(c1cc2ncc(CCCl)cn2n1)N1CCCCCC1	0	?	0	0	?
Cc1ccc(C(=O)n2nc(C)c(S(=O)(=O)N3CCOCC3)c2C)cc1	0	-	0	-	-
CN1\C(=C/C=C/C=C/C=[N+](C)C)C(C)(C)c2ccccc21	?	0	8.2µM	?	0
c1ccc2c(c1)ccn1c(Cc3ccsc3)c(C3CCCCC3)nc21	0	-	0	-	-
CCC(=O)N1CCCC(C)(C(=O)Nc2nccc3cccnc23)C1 (centres undefined)	0	-	0	-	-
O=C(NCc1ccc(F)cc1)c1cc(C2CCCN(S(=O)(=O)c3ccccc3)C2)on1 (centres undefined)	0	-	0	-	-
O=C(CN1CCN(Cc2ccccc2)CC1)Nc1cccc(C(F)(F)F)c1	0	0	16µM	0	0
CC1CCN(C(=O)CSc2nc3ccccc3nc2Cc2ccccc2)CC1	0	-	0	-	-
CN1CCN(c2cc(-c3cc(O)c4ncccc4c3)ccn2)CC1	?	?	0	0	?
CCNc1nc(Oc2ccc(C#N)cc2)cc(C(F)(F)F)n1	18µM	0	3.3µM	0	0
CCc1ccc2nc(N=C(N)N)nc(C)c2c1	23µM	0	0	0	0
COc1ccc(OC)c(NC(=O)C2(C)CCN2Cc2ccc(OC)c3ccccc23)c1 (centres undefined)	0	-	0	-	-
CCOC(=O)c1c(C)[nH]c(C(=O)COC(=O)c2oc3ccc(OC)cc3c2C)c1C	16µM	0	10µM	0	0
SMILES	KB-3-1 cytotox	ELG1 DNA repair	KB-V1 MDR tox	MCF10A rereplic	SW480 rerep
COc1ccc(C)cc1Nc1nc2cc(Cl)c(Cl)cc2nc1-n1nc(C)cc1C	0	-	0	-	-
Cc1ccc(C(=O)Nc2ccccc2-c2ccccc2)cc1S(=O)(=O)Nc1cccc(C)c1C	0	?	0	0	0
Cc1ccc(C)c(NS(=O)(=O)c2ccc(OCC(=O)N3CCCC3)cc2)c1	0	0	21µM	0	0
Cc1ccc(/C=C2\C(=O)ON=C2c2ccccc2)o1	0	0	0	0	0
CCOC(=O)C1CCN(S(=O)(=O)c2cccc(-c3cn4cccnc4n3)c2)CC1	0	13µM	0	0	0
COc1cc(C(=O)Nc2ccc(C)cc2)c2ccccc2n1	0.82µM	0	?	5.8µM	20.6µM
Cc1sc2nc(C3CC3)nc(N3CCN(C(=O)c4ccc(Cl)cc4)CC3)c2c1C	?	23µM	18µM	?	0
O=c1c(-c2ccccc2)nnc2sc(COc3ccc(Br)cc3)nn12	0	0	0	0	0
CN(C)c1nc(SCCOC(=O)Nc2ccccc2)nc(N(C)C)n1	0	?	15µM	0	0
O=C1COc2ccc(-c3csc(=Nc4ccc(OC(F)F)cc4)n3CC3CCCO3)cc2N1 (centres undefined)	?	?	2.9µM	16µM	?
NS(=O)(=O)c1ccc(NC(=S)N2CCC(Cc3ccccc3)CC2)cc1	0	?	0	0	0
Nc1nc(NCc2ccccc2)nc(NCc2ccccc2)c1[N+](=O)[O-]	0	0	16µM	0	0
O=C(O)c1cccc(-c2csc(C(O)c3cccc(Cl)c3)n2)c1 (centres undefined)	0	-	0	-	-
CCCOC(=O)c1ccc(Oc2cn[nH]c2-c2ccc(O)cc2O)cc1	?	0	0	?	0
Cc1ccc(S(=O)(=O)Nc2ccc3cn[nH]c3c2)c(C)c1	0	0	0	0	16µM
CCCC(=O)O[C@]1(C(=O)COC(C)=O)CC[C@H]2C3C[C@H](F)C4=CC(=O)C=CC4(C)[C@@]3(F)[C@@H](O)CC21C (some centres undefined)	-	-	-	0	0
COc1cccc(CNC(=O)c2ccccc2NC(=O)C2=C(C)OCCS2)c1	0	?	0	0	?
Nc1c(C(=O)NC2CCCC2)c2nc3ccccc3nc2n1/N=C/c1ccco1	0	0	0	?	1.5µM
CCOC(=O)C(=CNc1cc(C)nn1-c1ccc(C)cc1)C(=O)OCC	0	13µM	?	?	0
COc1ccc(N(C)S(=O)(=O)c2cccc(C(=O)OCC(=O)N(C)c3ccccc3)c2)cc1	-	16µM	-	?	0
O=C(Nc1ccncc1)c1ccc(Cl)c(S(=O)(=O)N2CCCCC2)c1	?	?	?	13µM	0
O=C1c2ccccc2C(=O)C12OC2c1ccc(Cl)cc1Cl (centres undefined)	?	0	?	12µM	?
CCCCCn1c(=O)[nH]c2cc(C(=O)NCc3ccc4c(c3)OCO4)ccc2c1=O	0	0	0	0	0
CCOc1cc(OCC)cc(C(=O)N2CCC[C@H]2C(=O)N2CCC[C@H]2C(=O)N[C@H](C)c2ccccc2)c1	0	-	0	-	-
CCCOc1ccc(OCCNC2CCCC2)cc1	0	0	23µM	?	0
Cc1ccc(C)c(OCC(O)CN2CCC(Cc3ccccc3)CC2)c1 (centres undefined)	?	0	0	0	0
COc1ccc(N(C)C(=O)CCC(=O)Nc2ccc3nc(N4CCOCC4)cc(C)c3c2)c(OC)c1	?	?	16µM	?	0
CN(C)CCNC(=O)c1coc(=O)c(Br)c1	0	?	0	0	0
Cc1cccc(NC(=O)CSc2nc3ccccc3c3nc(CCc4c(C)n[nH]c4C)nn23)c1	?	?	23µM!	7.3µM	?
